Data on nine sequences can be found in paper PMC8384837, “Expanding the binding specificity for RNA recognition by a PUF domain”.

Assay in all cases: yeast three-hybrid, YBZ-1, SC-Leu-His + 0.5 mM 3-AT, 4 days
What all share (conditions): tags: N-Gal4 AD-HA kept; label: inside an RPR1-promoter hybrid RNA with tandem MS2 sites; ssRNA

In experiment [1] the target is PUM1 PUF domain R3-YRA (Homo sapiens, UniProt Q14671 828-1176, C935Y;Q939A). A digest of the protocol:
(§1)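 A centromeric plasmid in strain YBZ-1 co-expressed Pumilio-1 PUF domain libraries, randomized at the three base-contacting residues of each repeat, with matching RNA elements; the strain carries a LexA–MS2 coat fusion and a HIS3 reporter. After four days on SC-Leu (input) or SC-Leu-His + 0.5 mM 3-AT (selection), the repeat regions were PCR-amplified and Illumina-sequenced. The interaction score is the log change in variant frequency from input to selection, using log2 and a pseudocount of 1 where absent.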

Experiment [2] addresses PUM1 PUF domain R3-FCA (Homo sapiens, UniProt Q14671 828-1176, C935F;R936C;Q939A). The procedure, abridged:
as §1

Experiment [3] deals with PUM1 PUF domain R3-DYG (Homo sapiens, UniProt Q14671 828-1176, C935D;R936Y;Q939G). A digest of the protocol:
as §1

The target of experiment [4] is T1, PUM1 PUF domain R6-GWQ (Homo sapiens, UniProt Q14671 828-1176, N1043G;Y1044W).
T1 sequence: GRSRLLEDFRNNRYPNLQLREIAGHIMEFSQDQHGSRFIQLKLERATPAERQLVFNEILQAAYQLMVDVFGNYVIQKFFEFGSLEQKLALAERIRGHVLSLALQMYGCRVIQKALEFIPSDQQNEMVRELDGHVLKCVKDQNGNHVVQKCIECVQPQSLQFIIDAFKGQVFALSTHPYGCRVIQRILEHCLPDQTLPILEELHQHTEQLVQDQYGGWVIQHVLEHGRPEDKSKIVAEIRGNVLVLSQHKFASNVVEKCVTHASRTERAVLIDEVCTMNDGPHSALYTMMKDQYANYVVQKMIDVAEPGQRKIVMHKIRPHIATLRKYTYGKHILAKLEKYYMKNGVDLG
The procedure, abridged: as §1

The target in experiment [5] is PUM1 PUF domain R1-RKR (Homo sapiens, UniProt Q14671 828-1176, S863R;R864K;Q867R). A digest of the protocol: as §1
For experiment [6], the target named is PUM1 PUF domain R7-KYF (Homo sapiens, UniProt Q14671 828-1176, S1079K;N1080Y;E1083F). The procedure, abridged: as §1
Experiment [7] addresses PUM1 PUF domain R4-PRQ (Homo sapiens, UniProt Q14671 828-1176, N971P;H972R). A digest of the protocol:
as §1

Experiment [8] concerns the target PUM1 PUF domain R4-HHN (Homo sapiens, UniProt Q14671 828-1176, N971H;Q975N). The procedure, abridged: as §1

As for “GGCUAGAACUAGUGGAUCCCCCGGCGCCCGGCGGCUCGAGCCCGGGUAAGUGUAAGUAGUCUGCAUGCCGCCGGGCGCCAUGCCUGCAGGUCGACUCUAGAAAACAUG”, the binding signal in experiment [1] is 5.09 log2 enrichment (interaction score); in experiment [2] it was 5.61 log2 enrichment (interaction score).
Consider “GGCUAGAACUAGUGGAUCCCCCGGCGCCCGGCGGCUCGAGCCCGGGUAAGUGUAAAUAGUCUGCAUGCCGCCGGGCGCCAUGCCUGCAGGUCGACUCUAGAAAACAUG”, for which the binding signal in experiment [1] was 0.87 log2 enrichment (interaction score); in experiment [3], 3.9 log2 enrichment (interaction score); in experiment [4], 5.78 log2 enrichment (interaction score).
With “GGCUAGAACUAGUGGAUCCCCCGGCGCCCGGCGGCUCGAGCCCGGGUAAGUGUAAAUUGUCUGCAUGCCGCCGGGCGCCAUGCCUGCAGGUCGACUCUAGAAAACAUG”, the binding signal in experiment [5] was 3.15 log2 enrichment (interaction score).
The same measure, in the same setting: for “GGCUAGAACUAGUGGAUCCCCCGGCGCCCGGCGGCUCGAGCCCGGGUAAGUGUAAAUCGUCUGCAUGCCGCCGGGCGCCAUGCCUGCAGGUCGACUCUAGAAAACAUG” the value was 3.04 log2 enrichment (interaction score).
Take “GGCUAGAACUAGUGGAUCCCCCGGCGCCCGGCGGCUCGAGCCCGGGUAAGUGUAAUUAGUCUGCAUGCCGCCGGGCGCCAUGCCUGCAGGUCGACUCUAGAAAACAUG”: in experiment [3], the binding signal was 1.49 log2 enrichment (interaction score).
As for “GGCUAGAACUAGUGGAUCCCCCGGCGCCCGGCGGCUCGAGCCCGGGUAAGUAUAAAUAGUCUGCAUGCCGCCGGGCGCCAUGCCUGCAGGUCGACUCUAGAAAACAUG”, the binding signal in experiment [6] is 3.75 log2 enrichment (interaction score).
The same measure, in the same setting: for “GGCUAGAACUAGUGGAUCCCCCGGCGCCCGGCGGCUCGAGCCCGGGUAAGUCUAAAUAGUCUGCAUGCCGCCGGGCGCCAUGCCUGCAGGUCGACUCUAGAAAACAUG” the value was 6.02 log2 enrichment (interaction score).
As to “GGCUAGAACUAGUGGAUCCCCCGGCGCCCGGCGGCUCGAGCCCGGGUAAGUGUACAUAGUCUGCAUGCCGCCGGGCGCCAUGCCUGCAGGUCGACUCUAGAAAACAUG”, the binding signal in experiment [7] is 3.53 log2 enrichment (interaction score).
On to “GGCUAGAACUAGUGGAUCCCCCGGCGCCCGGCGGCUCGAGCCCGGGUAAGUGUAUAUAGUCUGCAUGCCGCCGGGCGCCAUGCCUGCAGGUCGACUCUAGAAAACAUG”, for which the binding signal in experiment [8] is 6.48 log2 enrichment (interaction score).
